Measurements from PubChem BioAssay AID1117319 (Southern Research Institute, 2015).
Where “and” joins values, the source holds several entries; their conditions need not be identical. Identical values can stand only once. The whole screen tested about 260,000 compounds, of which about 1,500 (0.58%) were called active. Another 5% or so got no clear call; they are omitted. Not all results are given here. Potency and affinity values are given separately. Values without a mark were called inactive.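 The calls were made as follows: active = inhibition above a set limit at one or more doses, reproduced on every date tested; inconclusive = results disagree between test dates, or hit never tested in dose response; inactive = the rest.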

The molecules below were run against Virion infectivity factor (Human immunodeficiency virus type 1 group M subtype B (isolate BH10)) + Virion infectivity factor (Human immunodeficiency virus type 1 group M subtype B (isolate BRU/LAI)) + Virion infectivity factor (Human immunodeficiency virus type 1 group M subtype B (isolate PCV12)) + Virion infectivity factor (Human immunodeficiency virus type 1 group M subtype B (isolate HXB2)) + DNA dC->dU-editing enzyme APOBEC-3G (Homo sapiens) (UniProt P69720+P69721+P69722+P69723+Q9HC16) (assay: HIV-1 Vif–A3G interaction blockers – biochemical, TR-FRET, GST-Vif 1-94, biotin-A3G peptide, dose response retest, primary screen (AID 1117319;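 also: Vif residues 1-94 fused to GST binding biotinylated APOBEC3G peptide 110-148; 0% = full assay without inhibitor and 100% = GST in place of GST-Vif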)). Details: TR-FRET GST-Vif / biotin-A3G peptide binding; active compounds read high.

| Compound | inhibition |
| --- | --- |
| CCN(CC)CCn1c2c(c(SCC(=O)NCc3ccccc3)nc1=O)CCCC2 | 6.08% |
| O=C(NCCCN1CCN(CCCNC(=O)c2cccc([N+](=O)[O-])c2)CC1)c1cccc([N+](=O)[O-])c1 | 1.34% |
| Cc1nn(C)cc1/C=N/NC(=S)Nc1ccccc1 | 0.96% |
| C/C(N)=C(/C#N)C(=O)CSc1n[nH]c(-c2ccccc2Br)n1 | 10.4% and -7.5% |
| CCOC(=O)c1ccccc1NC(=O)[C@@H]1CCCN1C(=O)OC(C)(C)C | 3.12% |
| CCN1C(=O)c2ccc(C(=O)NCc3ccc4c(c3)OCO4)cc2C1=O | -10.4% |
| Cc1cc(C(F)(F)F)n2nc(C)c(-c3ccc(Cl)cc3)c2n1 | -0.47% |
| Cc1cc(C(F)(F)F)n2ncc(C(=O)O)c2n1 | -3.78% |
| CC(C)(C)C1=NN=C2c3ccccc3C(=O)C21 (stereo not drawn) | 6.1% |
| COCOCCn1cc(CN2CCS(=O)(=O)N(Cc3ccc(-c4ccc(Cl)cc4)cc3)C(C)C2=O)nn1 (stereo not drawn) | 1.6% |
| CCOC(=O)c1cc(C)n(-c2c(C)n(C)n(-c3ccccc3)c2=O)c1C | 2.99% |
| Cc1cc(C(=O)CC#N)c(C)n1-c1c(C)n(C)n(-c2ccccc2)c1=O | 3.73% |
| Cc1onc(-c2ccccc2Cl)c1C(=O)O/N=C(\N)c1ccccc1 | -3.35% |
| COc1ccc2c(=O)c3c(=O)n(Cc4ccco4)c(C(C)C)nc3oc2c1 | -5.33% |
| COc1ccc2c(=O)c3c(=O)n(Cc4ccco4)c(-c4ccccc4)nc3oc2c1 | -5.44% |
| COc1ccc2c(=O)c3c(=O)n(Cc4ccco4)c(-c4ccco4)nc3oc2c1 | 6.47% |
| COc1ccc2c(=O)c3c(=O)n(Cc4ccco4)c(-c4ccc(C)cc4)nc3oc2c1 | -32.5% |
| O=C(O)CCS(=O)(=O)Cc1ccccc1Cl | 3.96% |
| CC(C)OC(=O)C1C(=O)CC(C)(O)C(C(=O)OC(C)C)C1c1ccccc1 (stereo not drawn) | -5.49% |
| O=C(N/N=C/c1c[nH]c2ccccc12)c1ccc([N+](=O)[O-])cc1Cl | 2.78% |

| Compound | inhibition |
| --- | --- |
| CCCCC(=O)NC(=S)Nc1ccccc1N1CCCCC1 | 1.96% |
| Cc1nc(SCC(=O)c2ccc(F)c(F)c2)[nH]c(=O)c1Oc1ccc(F)cc1 | -1.47% |
| COc1cc(C2C(C(=O)c3ccc(C)o3)=C(O)C(=O)N2c2cc(C)on2)cc(Br)c1O (stereo not drawn) | 19.3% |
| Cc1cc(N2C(=O)C(O)=C(C(=O)c3ccco3)C2c2ccc(O)cc2)no1 (stereo not drawn) | -5.88% |
| COC(=O)c1ccc(COc2nc(C)cc(C)c2C#N)o1 | 2.74% |
| CCN(CC)S(=O)(=O)c1ccc(N2CCOCC2)c(NC(=O)CCC2CCCCC2)c1 | -9.59% |
| O=C(CCSc1ccccc1)N1CCN(c2ccccc2)CC1 | -3.65% |
| O=C(c1ccccc1C(=O)N1CCN(c2ccccc2)CC1)N1CCN(c2ccccc2)CC1 | 3.97% |
| CCn1c(SCC(=O)N2CCN(c3ccccc3)CC2)nnc1-c1ccoc1C | 7.37% |
| Cc1occc1-c1nnc(SCC(=O)N2CCN(c3ccc(F)cc3)CC2)n1C | 8.11% |
| O=C(O)c1ccccc1C(=O)N1CCN(c2ccccc2)CC1 | 3.73% |
| COc1ccc(N2CCN(C(=O)CSc3ccccc3)CC2)cc1 | 30.3% |
| CCc1nn2c(=O)cc(COc3ccc(/C=C4\C(=N)N5N=C(CC(C)C)SC5=NC4=O)cc3)nc2s1 | 9.59% |
| COc1ccc(OC)c(C2C(C(=O)c3cccs3)=C(O)C(=O)N2CCN(C)C)c1 (stereo not drawn) | 0.56% |
| CN1CCN(CCCNC(=O)c2ccc(/C=C3/Sc4ccccc4N(Cc4cccc(Cl)c4)C3=O)cc2)CC1 | 2.32% |
| O=C(C1=C[C@H](c2ccc(Br)cc2)C[C@H](OCc2ccc(CO)cc2)O1)N1CCOCC1 | 15.5% |
| Clc1ncc2[nH]cnc2n1 | 1.24% |
| COc1ccc(NC2CC(=O)N(CCc3ccccc3)C2=O)cc1 (stereo not drawn) | 25.7% |
| COc1cccc(NC2CC(=O)N(CCc3ccccc3)C2=O)c1 (stereo not drawn) | 1.52% |
| O=C(/C=C/c1ccc2c(c1)OCO2)c1ccc(O)cc1O | 8.42% |

| Compound | inhibition |
| --- | --- |
| Nc1ccccc1C(=O)/C=C/c1ccc2c(c1)OCO2 | 3.13% |
| Cc1ccc(C(=O)C=Cc2ccc3c(c2)OCO3)c(C)c1 | 0.22% |
| O=C(/C=C/c1ccccc1)c1cc(Br)ccc(=O)c1O | 24.6% |
| COC(=O)/C=C/c1ccc2c(c1)OCO2 | 4.78% |
| O=C(/C=C/c1ccc(F)cc1)c1cc(Br)ccc1O | -1.23% |
| COC(=O)c1ccccc1NC(=O)CSc1nnc(COc2cccc(OC)c2)n1C | 0.63% |
| COc1ccc(CNC(=O)CSc2ncnc3ccccc23)cc1OC | -8.65% |
| COc1ccc(N2CCN(CC(=O)Nc3ccc(SC(F)F)cc3)CC2)cc1 | 27.3% |
| N#Cc1c(NC(=S)NC(=O)Cc2cccs2)sc2c1CCCCC2 | 12.2% |
| COc1ccccc1N1CCN(C(=O)COc2ccc(S(=O)(=O)NC(C)C)cc2)CC1 | 0.75% |
| O=C(O)COc1ccccc1-c1ccccc1 | -0.72% |
| CN1CCC(N(C)C(=O)COc2ccccc2Cl)CC1 | -7.89% |
| N#Cc1ccc(C(=O)NC2CCCc3ccccc32)cc1 (stereo not drawn) | 5.64% |
| Cc1cn([C@H]2C[C@H](O)[C@@H](CNCc3ccc(F)c(N4CCOCC4)c3)O2)c(=O)[nH]c1=O | -0.24% |
| CC(=O)Nc1ccccc1NC(=O)COc1cccc2ccccc12 | -3.58% |
| COc1ccc(CCN=Cc2c(C)[nH]n(-c3ccc([N+](=O)[O-])cc3)c2=O)cc1OC | 3.12% |
| CC(=O)Nc1ccc(S(=O)(=O)Nc2cccc(-n3cnnn3)c2)cc1 | -3.6% |
| Cc1ccc(S(=O)(=O)Nc2cccc(-n3cnnn3)c2)cc1 | -12.1% |
